High-throughput results deposited in PubChem BioAssay by National Center for Advancing Translational Sciences (NCATS).
Shiga inhibitor: blocks Shiga toxin action in Vero cells; Vero cells, Shiga toxin protein synthesis inhibition reporter; inhibition, % at 38.7 µM; 9.2% of 290,000 active; AID 2315; in the data active = inhibition mostly above about 28%, no sharp cut-off; inactive = mostly below about 43%; also: 0% is about no effect
RE007 growth inh: less growth of the S. pombe RE007 Vpr strain; S. pombe RE007 Vpr strain, BacTiter-Glo ATP luminescence, 24 h; Potency, µM (titrated, usually from 92.2 µM), inactives show at the highest dose activity change, negative = less growth, usual class: inhibitors; 0.21% of 360,000 active; active = well fitted falling curve with a large enough effect; inconclusive = small, poorly fitted or top-dose-only effect; inactive = no such curve, though single readings can be large or run the other way; also: potency is read from the fitted curve at half-maximal effect; % is scaled to controls: 0 for no effect and ±100 for the full control effect; nearly all actives have a fitted effect of over 50% in size
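Fission yeast RE007 carrying one integrated HIV-1 vpr copy, seeded at OD 0.01 in PMG+AL medium with 23 nL pinned compound. Grown 24 h at 30 degrees; viability read by BacTiter-Glo luminescence after 5 min.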
CHX counter-1: affects cycloheximide protein synthesis inhibition readout, counter-screen. max response, %. cell reporter, cycloheximide protein synthesis inhibition counterscreen. 12% of 300,000 active; in the data active = max response mostly above about 13%, no sharp cut-off; inactive = mostly below about 14%; also: read at 38.3 µM for the half of the compounds with a filed dose; 0% is about no effect
Tb PYK inh: T. brucei pyruvate kinase inhibition; Q57TT1; TbPYK enzyme, Kinase-Glo Plus ATP luminescence, 45 min; Potency, µM (titrated, usually from 76.8 µM), for the others: at the top dose activity, negative = inhibition, most hits filed as inhibitors; 0.12% of 410,000 active; AID 624173; also: potency is read from the fitted curve at half-maximal effect; % is scaled to controls: 0 for no effect and ±100 for the full control effect; nearly all actives have a fitted effect of over 50% in size
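Assay buffer: 50 mM TEA pH 7.2, 100 mM KCl, 10 mM MgCl2, 0.05% BSA, 0.01% Tween-20. Pyruvate kinase from T. brucei plus substrate met compound, then ADP (130 uM final). Luminescence was read post 45 min RT.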
Giardia FBPA inh: inhibitors of Giardia lamblia fructose-1,6-bisphosphate aldolase. 0.71% of 290,000 active. A8B2U2. Potency, µM (highest dose often 59.6 µM), without a hit: top-dose activity, negative = inhibition, hits mostly inhibitors. purified Giardia FBPA; also: potency is read from the fitted curve at half-maximal effect; % is scaled to controls: 0 for no effect and ±100 for the full control effect; nearly all actives have a fitted effect of over 55% in size
Target sequence (A8B2U2 whole entry, looked up): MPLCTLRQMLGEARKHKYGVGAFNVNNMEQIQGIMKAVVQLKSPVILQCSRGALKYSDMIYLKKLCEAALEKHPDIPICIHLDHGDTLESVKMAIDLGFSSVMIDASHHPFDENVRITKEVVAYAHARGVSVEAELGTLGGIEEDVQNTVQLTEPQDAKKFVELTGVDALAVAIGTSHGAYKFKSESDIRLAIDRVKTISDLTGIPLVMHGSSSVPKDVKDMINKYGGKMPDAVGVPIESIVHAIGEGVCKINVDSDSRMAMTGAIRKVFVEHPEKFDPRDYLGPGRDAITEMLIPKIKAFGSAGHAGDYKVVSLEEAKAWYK
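Giardia FBPA (40 nM reagent) was preincubated 10 min at RT with compound (up to 57.5 uM final), then substrate plus GAPDH/TPI/NAD/arsenate coupling system with diaphorase/resazurin was added; resorufin fluorescence (525/598 nm) was read after 20 min.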
LmPK inhibitor: inhibitors of Leishmania mexicana pyruvate kinase. purified LmPK, Kinase-Glo ATP luminescence, 1 h. 0.37% of 290,000 active. AID 1721. Potency, µM (top dose mostly 57.5 µM), inactives show at the highest dose activity change, negative = inhibition, hits mostly inhibitors; also: potency is read from the fitted curve at half-maximal effect; % is scaled to controls: 0 for no effect and ±100 for the full control effect
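Pyruvate kinase activity monitored as ATP production (luciferase luminescence). Conditions: 0.1 nM enzyme, 0.5 mM PEP, 0.1 mM ADP, 1 h, RT; normalized against uninhibited and no-enzyme wells.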
CHX counter-2: counter-screen for Shiga toxin inhibitors: cycloheximide protein synthesis block | shares compounds with Shiga inhibitor | Cycloheximide counterscreen, protein synthesis reporter, Shiga toxin assay | Potency, µM (top dose mostly 38.3 µM), for inactives: at the highest dose activity (activation), actives largely listed as activators | 3% of 510 active | AID 2318; calls by dose curve; also: potency is read from the fitted curve at half-maximal effect; 0% is about no effect
Starred values were filed as active, the others as inactive. Shown is part of a subset that was picked to be rich in hits. Unless noted, calls follow the shape of the dose curve; as a rule, active = well fitted curve in the direction sought with a large enough effect; inconclusive = small, poorly fitted or top-dose-only effect, or another doubt; inactive = no such curve, though single readings can be large; an effect the other way counts as inactive or inconclusive.

What do the screens show for `CC(Cl)OC(=O)Nc1cccc2cccnc12` (stereo not given)?
Shiga inhibitor: -13; CHX counter-1: 1

How did CCCCn1c(NS(=O)(=O)c2ccc(C)cc2)c(S(=O)(=O)c2ccccc2)c2nc3ccccc3nc21 do in these assays?
Shiga inhibitor: -5; RE007 growth inh: 30%; CHX counter-1: -5; Tb PYK inh: 0%; Giardia FBPA inh: inconclusive; LmPK inhibitor: 5%

What do the screens show for `CCn1ccc(C(=O)NC2=NCCS2)n1`?
Shiga inhibitor: 31*; RE007 growth inh: -18%; CHX counter-1: 17; Tb PYK inh: 2%; Giardia FBPA inh: -13%; LmPK inhibitor: 0%; CHX counter-2: 6%

How did Cc1ccc(CNC(=O)CSc2nc3ccccc3nc2Cc2ccc(C)cc2)cc1 do in these assays?
Tb PYK inh: -8%

What do the screens show for `COc1cccc(Oc2ccc(N)cn2)c1`?
Shiga inhibitor: 29*; RE007 growth inh: -15%; CHX counter-1: 9; Tb PYK inh: 2%; Giardia FBPA inh: 25%; LmPK inhibitor: 5%; CHX counter-2: 1%

Results for CCOC(=O)c1ccc(NC(=O)Cn2cc(C(=O)c3ccc(Cl)cc3)c(=O)c3ccc(C)nc32)cc1 ?
Tb PYK inh: -2%

How did O=[N+]([O-])c1ccc(-c2cn3ccccc3n2)cc1 do in these assays?
RE007 growth inh: -19%; Tb PYK inh: -7%

How did C=CCn1c(-c2ccc(OC)c(OC)c2)cs/c1=N\c1ccccn1 do in these assays?
Shiga inhibitor: 29*; RE007 growth inh: -7%; CHX counter-1: 8; Tb PYK inh: 4%; Giardia FBPA inh: inconclusive; LmPK inhibitor: -11%; CHX counter-2: 5%

What do the screens show for `COC(=O)[C@H](Cc1ccccc1)NC(=O)N1CCCCC1C` (stereo not given in full)?
Shiga inhibitor: 117*; RE007 growth inh: 14%; CHX counter-1: 10; Tb PYK inh: 1%; Giardia FBPA inh: 8%; LmPK inhibitor: -3%; CHX counter-2: 1%

What do the screens show for `CCOC(=O)c1c(C2COc3ccccc3O2)csc1NC(=O)c1ccco1` (stereo not given)?
Shiga inhibitor: 26*; RE007 growth inh: inconclusive; CHX counter-1: -1; Tb PYK inh: -28%; Giardia FBPA inh: -5%; LmPK inhibitor: 1%; CHX counter-2: -4%

Results for Cc1oncc1-c1csc(-c2ccccc2Cl)n1 ?
Shiga inhibitor: 121*; RE007 growth inh: -23%; CHX counter-1: 9; Tb PYK inh: -1%; Giardia FBPA inh: 2%; LmPK inhibitor: -6%; CHX counter-2: inconclusive

What do the screens show for `CCOC(=O)c1ccc(N/C=C/C(=O)c2ccc(OC)c(OC)c2)cc1`?
Shiga inhibitor: 58*; RE007 growth inh: -13%; CHX counter-1: 14; Tb PYK inh: 4%; Giardia FBPA inh: 1%; LmPK inhibitor: 1%; CHX counter-2: 3%

What do the screens show for `O=C1NC(=S)N/C1=C/c1cccnc1`?
Shiga inhibitor: -5; RE007 growth inh: 5%; CHX counter-1: -6; Tb PYK inh: -6%; Giardia FBPA inh: 0%; LmPK inhibitor: 2%

How did CCOc1ccc(Cn2c(CNS(=O)(=O)c3ccc(Cl)s3)nc3cccnc32)cc1 do in these assays?
Tb PYK inh: 5%

Results for O=C(NCCNC(=O)c1cccc(O)c1)c1cccc(O)c1 ?
Shiga inhibitor: -12; RE007 growth inh: 0%; CHX counter-1: -2; Tb PYK inh: 1%; Giardia FBPA inh: 7%; LmPK inhibitor: 0%

How did CN(C)C(CNC(=O)CCC(=O)c1ccc(Br)cc1)c1ccccc1 (stereo not given) do in these assays?
Shiga inhibitor: 38*; RE007 growth inh: 1%; CHX counter-1: 11; Tb PYK inh: 5%; Giardia FBPA inh: 1%; LmPK inhibitor: -5%; CHX counter-2: -1%

How did CC(=O)N[C@@H](Cc1c[nH]c2ccccc12)C(=O)OCC(=O)Nc1ccc(Cl)c(S(=O)(=O)N(C)C)c1 do in these assays?
Shiga inhibitor: 43*; RE007 growth inh: 10%; CHX counter-1: 9; Tb PYK inh: 1%; Giardia FBPA inh: -3%; LmPK inhibitor: 2%; CHX counter-2: 4%
